Data: the supplement of paper PMC13380429

Test system: Vero E6 infected with SARS-CoV-2
Experiment: inhibition of SARS-CoV-2 cytopathic effect; higher = more antiviral protection, active = above 15
Details: 48 h

Measured: inhibition of SARS-CoV-2 cytopathic effect

COc1ccc2cc(C(C)C(=O)Oc3ccc(C(N)=S)cc3)ccc2c1 (stereo not given)
inactive: 1 nM -0.75% | 8.33 nM 0.03% | 100 nM -0.37% | 833.33 nM 0.55% | 10000 nM 4.55%

c1ccc2sc(N3CCN(Cc4ccc5c(c4)OCO5)CC3)nc2c1 [2-[1-(4-piperonyl)piperazinyl]benzothiazole]
inactive: 1 nM -3.54% | 8.33 nM -1.04% | 100 nM -3.92% | 833.33 nM -3.68% | 10000 nM -2.73%

C[N+](C)(C)CC(=O)O [betaine]
inactive: 1 nM -1.71% | 8.33 nM -0.6% | 100 nM 0.16% | 833.33 nM 1.31% | 10000 nM -1.65%

O=C(Nc1cccc(Nc2ncc(Br)c(NCCc3cnc[nH]3)n2)c1)N1CCCC1
inactive: 1 nM -2.91% | 8.33 nM -2.57% | 100 nM -1% | 833.33 nM -2.29% | 10000 nM -4.48%

C=C(NC(=O)C(=C)NC(=O)c1csc(C2=N[C@@H]3c4csc(n4)[C@H]4NC(=O)c5csc(n5)[C@H]([C@](C)(O)[C@@H](C)O)NC(=O)[C@H]5CSC(=N5)/C(=C/C)NC(=O)[C@H]([C@@H](C)O)NC(=O)c5csc(n5)[C@]3(CC2)NC(=O)[C@H](C)NC(=O)C(=C)NC(=O)[C@H](C)NC(=O)[C@H]([C@@H](C)CC)N[C@@H]2C=Cc3c([C@H](C)O)cc(nc3[C@H]2O)C(=O)O[C@@H]4C)n1)C(N)=O [thiostrepton]
inactive: 1 nM -2.64% | 8.33 nM -1.12% | 100 nM -4.03% | 833.33 nM 1.58% | 10000 nM 7.51%

O=C(Nc1ccccc1)Nc1ccc(-c2ccc(C(=O)[C@@H]3CCC[C@@H]3C(=O)O)cc2)cc1
inactive: 1 nM -1.33% | 8.33 nM 1.31% | 100 nM 3.77% | 833.33 nM 1.06% | 10000 nM -1.53%

COc1ccc2[nH]c(SCc3ncc(C)c(OC)c3C)nc2c1 [omeprazole-sulfide]
inactive: 1 nM -13.8% | 8.33 nM -15.1% | 100 nM -15.8% | 833.33 nM -15.3% | 10000 nM -13.7%

CC(C)N(CCCNC(=O)Nc1ccc(C(C)(C)C)cc1)C[C@H]1O[C@@H](n2cc(Br)c3c(N)ncnc32)[C@H](O)[C@@H]1O
inactive: 1 nM 0.32% | 8.33 nM 9.52% | 100 nM -1.5% | 833.33 nM -1.25% | 10000 nM 0.03%

NCc1ccc(S(N)(=O)=O)cc1 [mafenide]
inactive: 1 nM 0.46% | 8.33 nM 1.5% | 100 nM 1.54% | 833.33 nM 2.7% | 10000 nM -2.32%

C[C@H](N)C(=O)N[C@@H](CCC(N)=O)C(=O)O [dipeptamin]
inactive: 1 nM -0.51% | 8.33 nM 1.67% | 100 nM -0.9% | 833.33 nM 0.75% | 10000 nM 0.66%

Cc1nc2ccc(-n3ncc(C(=O)c4cc5ccccc5[nH]4)c3N)cc2[nH]1
inactive: 1 nM -2.45% | 8.33 nM -1.11% | 100 nM 0.12% | 833.33 nM 2.07% | 10000 nM -0.86%

CCCN(CCC)C1Cc2cc(OC)c(OC)cc2C1
inactive: 1 nM -0.72% | 8.33 nM -0.86% | 100 nM -2.03% | 833.33 nM 0.79% | 10000 nM -2.36%

CN(C)C/C=C/C(=O)Nc1cc2c(Nc3ccc(F)c(Cl)c3)ncnc2cc1O[C@H]1CCOC1 [afatinib]
inactive: 1 nM -2.03% | 8.33 nM -3.01% | 100 nM -5.33% | 833.33 nM -8.01% | 10000 nM -9.49%

CN1[C@@H]2C[C@@H](O)C[C@H]1[C@@H]1O[C@@H]12 [scopine]
inactive: 1 nM -0.81% | 8.33 nM -0.43% | 100 nM -0.08% | 833.33 nM 1.5% | 10000 nM -0.8%

COC[C@H](NC(=O)c1cnc(C)s1)C(=O)N[C@@H](COC)C(=O)N[C@@H](Cc1ccccc1)C(=O)[C@@]1(C)CO1 [oprozomib]
inactive: 1 nM 0.33% | 8.33 nM 3.66%
active: 100 nM 38.6% | 833.33 nM 34.5% | 10000 nM 24.7%

CCCCc1ccc2[nH]c(NC(=O)OC)nc2c1 [parbendazole]
inactive: 1 nM 0.24% | 8.33 nM 0.63% | 100 nM -0.29% | 833.33 nM -0.99% | 10000 nM -1.63%

On1ncc(C2CCNCC2)c1-c1cccc(-c2ccccc2)c1
inactive: 1 nM 0.6% | 8.33 nM 1.61% | 100 nM 1.14% | 833.33 nM 0.48% | 10000 nM -2.39%

Cn1nccc1Nc1nccc(-c2ccn([C@H](CO)c3ccc(Cl)c(F)c3)c(=O)c2)n1
inactive: 1 nM 0.72% | 8.33 nM 0.13% | 100 nM -0.395% | 833.33 nM -5.82% | 10000 nM -9.29%

CCCCOc1ccc(OCCCN2CCOCC2)cc1 [pramoxine]
inactive: 1 nM -3.87% | 8.33 nM -1.02% | 100 nM -1.18% | 833.33 nM -1.83% | 10000 nM 0.79%

CS(=O)(=O)c1ccc([C@@H](CC2CCCC2)C(=O)Nc2nccs2)cc1
inactive: 1 nM -0.6% | 8.33 nM -1.12% | 100 nM 1.31% | 833.33 nM 1.71% | 10000 nM 1.96%

Cc1ccc2nc(NCCN)c3ncc(C)n3c2c1
inactive: 1 nM -1.03% | 8.33 nM -0.71% | 100 nM -2.54% | 833.33 nM 0.69% | 10000 nM -11.4%

C=CC[N+]1([C@H]2C[C@H]3[C@@H]4CC[C@H]5C[C@H](O)[C@@H](N6CCOCC6)C[C@]5(C)[C@H]4CC[C@]3(C)[C@H]2OC(C)=O)CCCC1
inactive: 1 nM -0.55% | 8.33 nM -0.87% | 100 nM 2.36% | 833.33 nM 1.73% | 10000 nM 0.75%

NC(=O)c1ccc(-c2nc(-c3ccccn3)c(-c3ccc4c(c3)OCO4)[nH]2)cc1
inactive: 1 nM -0.24% | 8.33 nM 0.7% | 100 nM 0.26% | 833.33 nM -3.74% | 10000 nM -3.14%

NC(=O)CN1Cc2ccccc2OC1=O [caroxazone]
inactive: 1 nM 1.09% | 8.33 nM -3.02% | 100 nM -3.19% | 833.33 nM -4.05% | 10000 nM -0.94%

Fc1ccc(C(c2ccc(F)cc2)N2CCN(C/C=C/c3ccccc3)CC2)cc1 [flunarizine]
inactive: 1 nM -1.77% | 8.33 nM -0.01% | 100 nM -1.97% | 833.33 nM -2.17% | 10000 nM -3.88%

O=C(O)CCCC[C@@H]1SC[C@@H]2NC(=O)N[C@@H]21 [biotin]
inactive: 1 nM 1.38% | 8.33 nM 1.22% | 100 nM -1.51% | 833.33 nM 0.93% | 10000 nM 1.95%

O=C(CCCCCCCC(=O)NCCO)NCCO [adelmidrol]
inactive: 1 nM -2.2% | 8.33 nM 2.3% | 100 nM 5.54% | 833.33 nM -1.21% | 10000 nM 0.2%

CC(C)C(N)C(=O)O (stereo in doubt) [L-valine]
inactive: 1 nM 0.78% | 8.33 nM -0.34% | 100 nM 0.64% | 833.33 nM -0.11% | 10000 nM 1.66%

CC(=O)OCC(=O)[C@H]1CC[C@H]2[C@@H]3CC[C@H]4C[C@H](O)CC[C@]4(C)[C@H]3C(=O)C[C@]12C [alfadolone-acetate]
inactive: 1 nM 3.28% | 8.33 nM 3.18% | 100 nM 2.11% | 833.33 nM 1.64% | 10000 nM -4.57%

COc1ccc(CCCO[C@@H](Cn2ccnc2)c2ccc(OC)cc2)cc1
inactive: 1 nM -4.38% | 8.33 nM -5.95% | 100 nM -10.2% | 833.33 nM -1.69% | 10000 nM 0.39%

CCOC(=O)[C@H](CCc1ccccc1)N[C@@H](C)C(=O)N1[C@H](C(=O)O)C[C@@H]2CCC[C@@H]21 [ramipril]
inactive: 1 nM -0.55% | 8.33 nM -0.01% | 100 nM -0.53% | 833.33 nM 5.34% | 10000 nM -2.38%

CC[C@H](/C=C/[C@@H](C)[C@H]1CC[C@H]2[C@@H]3CC=C4C[C@@H](O)CC[C@]4(C)[C@H]3CC[C@]12C)C(C)C [Stigmasterol (Stigmasterin)]
inactive: 1 nM 0.05% | 8.33 nM -0.75% | 100 nM 0.44% | 833.33 nM 0.29% | 10000 nM -0.01%

CC(=O)SC[C@@H](Cc1ccccc1)C(=O)NCC(=O)OCc1ccccc1 (racemic) [racecadotril]
inactive: 1 nM 1.48% | 8.33 nM 1.8% | 100 nM 0.82% | 833.33 nM 1.15% | 10000 nM -5.3%

O=C(O)c1cc(/N=N/c2ccc(O)c(C(=O)O)c2)ccc1O [olsalazine]
inactive: 1 nM 1.15% | 8.33 nM 2.03% | 100 nM 0.75% | 833.33 nM 2.78% | 10000 nM 1.21%

CN1C(=O)N(C)C2C1N(C)C(=O)N2C (stereo not given) [mebicar]
inactive: 1 nM -5.8% | 8.33 nM -1.8% | 100 nM -3.06% | 833.33 nM -1.23% | 10000 nM -2.18%

Cc1c(C(=O)NN2CCCCC2)nn(-c2ccc(Cl)cc2Cl)c1-c1ccc(Cl)cc1 [rimonabant]
inactive: 1 nM -1.86% | 8.33 nM 1.55% | 100 nM -0.12% | 833.33 nM 0.01% | 10000 nM -3.44%

O=S(=O)(O)c1ccc(-c2c3nc(c(-c4ccc(S(=O)(=O)O)cc4)c4ccc([nH]4)c(-c4ccc(S(=O)(=O)O)cc4)c4nc(c(-c5ccc(S(=O)(=O)O)cc5)c5ccc2[nH]5)C=C4)C=C3)cc1
inactive: 1 nM -2.9% | 8.33 nM -2.68% | 100 nM -5.47% | 833.33 nM -6.51% | 10000 nM -7.03%
